9 molecules from PubChem BioAssay (NCI) can be followed below.

About 83,000 compounds went through this panel and 20% of them were active in at least one assay; those are over-represented in the sample as a whole.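 Compound tested at a single concentration for 48 hours in 96-well plates; a percent growth value below 10 was scored as active.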 Unmarked numbers belong to inactive results. Activity calls are given as the source filed them.

Test systems include SR leukemia; RPMI-8226 leukemia; OVCAR-8 ovarian; OVCAR-4 ovarian; SK-OV-3 ovarian; IGROV1 ovarian; OVCAR-3 ovarian; HS 578T breast; NCI/ADR-RES ovarian; T-47D breast; BT-549 breast; MDA-MB-435 melanoma; SW-620 colon; MCF7 breast; HCT-116 colon; KM12 colon; HCC-2998 colon; OVCAR-5 ovarian.
Test in all cases: NCI-60 one-dose screen, 48 h (100 = growth as untreated, 0 = no growth, -100 = all killed)
Holding throughout (conditions): 10 µM unless noted

Take `Nc1nc(Br)nc2c1ncn2C1CC(O)C(CO)O1` (stereo not drawn): the growth was 52.2% in the experiment with SR leukemia; 73.5% in the experiment with RPMI-8226 leukemia; 35.9% in the experiment on OVCAR-8 ovarian; 81.9% in the experiment on OVCAR-4 ovarian; 94.2% in the experiment on SK-OV-3 ovarian; 96.3% in the experiment on IGROV1 ovarian. For the same molecule, the growth in the experiment on OVCAR-3 ovarian is 80.9%; with HS 578T breast, 91.7%; in the experiment with NCI/ADR-RES ovarian it was 22.3%; in the experiment on T-47D breast, 70.1%; with BT-549 breast, 50.1%; with MDA-MB-435 melanoma, 56.5%. The growth in the experiment with SW-620 colon was 60.1%; in the experiment with MCF7 breast, 28.4%; with HCT-116 colon, 37.9%; in the experiment on KM12 colon, 78.6%.
With `CCN1CCN(C(=O)[C@@]2(C)CC[C@]3(C)CC[C@]4(C)C(=CC(=O)[C@@H]5[C@@]6(C)CC[C@H](OCCC#N)C(C)(C)[C@@H]6CC[C@]54C)[C@@H]3C2)CC1`, the growth in the experiment with SR leukemia was 4.19% (active); in the experiment on RPMI-8226 leukemia, 63.2%; with OVCAR-8 ovarian, 90.5%; with OVCAR-4 ovarian, 94.7%; in the experiment on SK-OV-3 ovarian, 99.2%; with IGROV1 ovarian it was 95.5%. Further, the growth with OVCAR-3 ovarian was 100%; in the experiment with HS 578T breast it was 83.3%; with NCI/ADR-RES ovarian, 93.3%; with T-47D breast it was 66%; with BT-549 breast, 79%; in the experiment with MDA-MB-435 melanoma it was 81.5%. Moreover, the growth in the experiment on SW-620 colon was 97.9%; in the experiment with MCF7 breast, 78.2%; in the experiment on HCT-116 colon it was 80.6%; in the experiment with HCC-2998 colon it was 101%; in the experiment with KM12 colon, 98.5%.
As to `COc1cccc(-c2nn(-c3ccccc3)cc2-c2ccnc(NCCCNS(=O)(=O)c3ccc(C(F)(F)F)cc3)c2)c1`, the growth in the experiment with SR leukemia is -13.1% (active); in the experiment with RPMI-8226 leukemia it was 13.3%; with OVCAR-8 ovarian, 30.7%; in the experiment on OVCAR-4 ovarian, 33.5%; with SK-OV-3 ovarian it was 37.7%; with IGROV1 ovarian, 39.6%. Also, the growth in the experiment on OVCAR-3 ovarian was 36%; with HS 578T breast, 38.7%; with NCI/ADR-RES ovarian, 22.8%; with T-47D breast it was -2.76% (active); in the experiment with BT-549 breast, 36.6%; in the experiment with MDA-MB-435 melanoma, 27.1%. Also, the growth is 47.7% in the experiment with SW-620 colon; 16.9% with MCF7 breast; 22.9% in the experiment with HCT-116 colon; 20% with HCC-2998 colon; 23.8% in the experiment with KM12 colon.
Take `COc1cc(/C=C2\C(=O)N(CC(O)COc3cc(O)c4c(=O)cc(-c5ccccc5)oc4c3)c3ccccc32)cc(OC)c1O` (stereo not drawn): the growth is 45.9% in the experiment with SR leukemia; 57.9% in the experiment with RPMI-8226 leukemia; 77% in the experiment on OVCAR-8 ovarian; 78.7% in the experiment on OVCAR-4 ovarian; 111% in the experiment on SK-OV-3 ovarian; 51.3% in the experiment with IGROV1 ovarian. For the same molecule, the growth in the experiment on OVCAR-3 ovarian was 69.5%; in the experiment with HS 578T breast it was 85.1%; in the experiment with NCI/ADR-RES ovarian it was 87.5%; in the experiment with T-47D breast, 58.2%; in the experiment with BT-549 breast it was 96.7%; with MDA-MB-435 melanoma it was 54.7%. Also, the growth in the experiment with SW-620 colon is 89.9%; with MCF7 breast, 32.8%; in the experiment on HCT-116 colon, 78.4%; in the experiment with HCC-2998 colon it was 99.7%; with KM12 colon, 82%.
As for `Cc1ccc(-c2nc3ccc(Cl)cc3c(=O)n2N2C(=O)CSC2c2ccccc2Cl)cc1` (stereo not drawn), the growth was 80.8% in the experiment with SR leukemia; 80.1% in the experiment on RPMI-8226 leukemia; 27.3% in the experiment on OVCAR-8 ovarian; 14.4% with OVCAR-4 ovarian; 36.2% with SK-OV-3 ovarian; 57.5% with IGROV1 ovarian. Besides, the growth is 58.6% in the experiment on OVCAR-3 ovarian; 56.6% in the experiment with HS 578T breast; 70.6% with NCI/ADR-RES ovarian; 75.8% with T-47D breast; 100% with BT-549 breast; 66.9% in the experiment on MDA-MB-435 melanoma. For the same molecule, the growth in the experiment with SW-620 colon was 77.8%; with MCF7 breast, 94.1%; in the experiment with HCT-116 colon, 53.1%; in the experiment with HCC-2998 colon, 93.4%; in the experiment on KM12 colon, 82.3%.
Take `Cn1cc(-c2csc(-c3c[nH]c4ccc(F)cc34)n2)c2cccnc21`: the growth was 27.2% with SR leukemia; 52% in the experiment with RPMI-8226 leukemia; 47.6% in the experiment on OVCAR-8 ovarian; 78.4% with OVCAR-5 ovarian; 41.6% with IGROV1 ovarian; -2.33% (active) with OVCAR-3 ovarian. Moreover, the growth in the experiment on HS 578T breast is 76.1%; with NCI/ADR-RES ovarian, 9.55% (active); in the experiment with T-47D breast, 44.3%; with BT-549 breast it was 57.4%; in the experiment on MDA-MB-435 melanoma, -28% (active); with SW-620 colon, 26.5%. In addition, the growth in the experiment on MCF7 breast is 19.3%; in the experiment with HCT-116 colon, 23.1%; with HCC-2998 colon it was 71.7%; with KM12 colon, 20.6%.
For `NCCn1cc(-c2nc(-c3c[nH]c4ncccc34)cs2)c2cc(Br)ccc21`, the growth in the experiment with SR leukemia is 15.2%; in the experiment on RPMI-8226 leukemia it was 43.3%; in the experiment with OVCAR-8 ovarian, 91.6%; in the experiment with OVCAR-4 ovarian, 54.7%; with SK-OV-3 ovarian, 90.8%; in the experiment on IGROV1 ovarian, 43.6%. Moreover, the growth was 82.4% in the experiment with OVCAR-3 ovarian; 83.1% in the experiment on HS 578T breast; 90% in the experiment on NCI/ADR-RES ovarian; 44.8% in the experiment on T-47D breast; 97.8% in the experiment on BT-549 breast; 84.8% in the experiment with MDA-MB-435 melanoma. Besides, the growth is 7.12% (active) in the experiment with SW-620 colon; 30.7% in the experiment on MCF7 breast; 66.6% in the experiment with HCT-116 colon; 100% in the experiment with HCC-2998 colon; 65.2% in the experiment on KM12 colon.
Consider `CCCCC[C@H]1C/C=C2/C(=O)C(Cl)=C[C@@H]2C/C=C\CCCC(=O)O[C@@H](CCCCC)C/C=C2/C(=O)C(Cl)=C[C@@H]2C/C=C\CCCC(=O)O1`, for which the growth is -7.23% (active) in the experiment on SR leukemia; -13.6% (active) with RPMI-8226 leukemia; -13.9% (active) in the experiment with OVCAR-8 ovarian; 16% with OVCAR-4 ovarian; -21.4% (active) with SK-OV-3 ovarian; -44.4% (active) with IGROV1 ovarian. The growth in the experiment on OVCAR-3 ovarian is -82.7% (active); with HS 578T breast, 32.4%; in the experiment on NCI/ADR-RES ovarian, 19.8%; in the experiment with T-47D breast, -20.3% (active); with BT-549 breast, -52.7% (active); with MDA-MB-435 melanoma, -16.1% (active). For the same molecule, the growth in the experiment on SW-620 colon was -41.6% (active); in the experiment with MCF7 breast, -42.1% (active); with HCT-116 colon, -98.7% (active); with KM12 colon, -73% (active).
As for `COc1cccc(-c2nn(-c3ccccc3)cc2-c2ccnc(NCCNS(=O)(=O)c3ccc(Cl)cc3)c2)c1`, the growth in the experiment with SR leukemia is -5.49% (active); in the experiment on RPMI-8226 leukemia it was 9% (active); in the experiment on OVCAR-8 ovarian it was 31.1%; in the experiment with IGROV1 ovarian, 39.3%; with OVCAR-3 ovarian, 40.6%; with HS 578T breast it was 54.3%. In addition, the growth in the experiment with NCI/ADR-RES ovarian was 27.9%; with T-47D breast, 3.58% (active); with BT-549 breast, 41.9%; in the experiment on MDA-MB-435 melanoma it was 21.8%; in the experiment with SW-620 colon, 48.1%; in the experiment on MCF7 breast, 11%. Further, the growth is 20.6% in the experiment with HCT-116 colon, 19.5% in the experiment with HCC-2998 colon and 28.5% in the experiment with KM12 colon.
